Experimental data: PubChem BioAssay
Activity calls are given as the source filed them.

Experiments:
Albumin (Bos taurus) = Albumin (Bos taurus) (UniProt P02769); test: compounds binding labelled BSA control protein – biochemical, small-molecule microarray, Alexa647 label, 635/667 nm fluorescence, artefact control for SMM control protein annotation, profiling panel (AID 1118); conditions: BSA-A647 binding, fluorescence 635 nm, higher = more signal;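 also: score merges 667 nm emission intensity and signal-to-noise per printed compound spot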
[1] = probe aXIP binding to arrayed compounds – biochemical, NeuroSMM set, 635/667 nm fluorescence, primary screen (AID 1119); conditions: small-molecule microarray, higher = more signal, called active from +8 up or from −8 down;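 also: probe is the protein aXip251-270 applied at 1 µg/mL to compound-printed slides; binding of probe to printed compounds measured as 667 nm fluorescence plus signal to noise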
[2] = probe aNOTCH3 binding on compound microarray – biochemical, small-molecule microarray, 635/667 nm fluorescence, primary screen (AID 1120); conditions: higher = more signal;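 also: probe is a biotin-tagged antibody raised against NOTCH3 rather than NOTCH3 protein; score merges spot fluorescence near 667 nm with spot signal to noise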
[3] = probe aNOTCH2 binding on compound microarray – biochemical, small-molecule microarray, 635/667 nm fluorescence, primary screen (AID 1121); conditions: higher = more signal;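 also: score merges feature fluorescence read at 667 nm with its signal to noise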
[4] = target: Carbonic anhydrase 2 (Homo sapiens) (UniProt P00918); test: compounds binding carbonic anhydrase 2 – biochemical, small-molecule microarray, Alexa647-labelled CAII, profiling panel (AID 1122); conditions: CAII-A647 binding fluorescence, higher = more signal
[5] = COS7 lysate on small-molecule microarray, probe aHis, 635 nm (AID 1123); conditions: COS7 cell lysate, fluorescence, higher = more signal;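 also: z-score combines 667nm fluorescence intensity with signal-to-noise per printed compound spot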
[6] = probe aLAP1 signal on lysate-treated microarray – cell lysate, small-molecule microarray, COS7 lysate, primary screen (AID 1124); conditions: probe aLAP1, fluorescence, higher = more signal;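 also: lysate comes from COS7 cells expressing LAP1 and is applied at 0.3 µg/mL; score merges spot fluorescence near 667 nm with signal-to-noise over triplicate slides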
Sam68 (KHDRBS1) = test: compounds binding KHDRBS1 protein – biochemical, small-molecule microarray, 635 nm fluorescence, primary screen (AID 1125); conditions: higher = more signal;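 also: score merges 667 nm channel intensity with signal to noise over triplicate slides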
[7] = tested on: Chordin-like protein 2 (CHRDL2); test: compounds binding chordin-like 2 – biochemical, small-molecule microarray, 635 nm fluorescence, primary screen (AID 1126); conditions: fluorescence 635 nm, higher = more signal;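 also: printed compound slides probed with Chrdl2 protein at 4 µg/mL for 1 h at 4 C; score merges 667 nm emission intensity with signal to noise over three replicate slides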
[8] = target: Concanavalin-A (Canavalia ensiformis) (UniProt P02866); test: compounds binding concanavalin A lectin – biochemical, small-molecule microarray, Alexa647 label, 635 nm, artefact control for SMM control protein annotation, primary screen (AID 1127); conditions: ConA-A647 binding fluorescence, higher = more signal;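 also: z combines 667 nm emission intensity with signal-to-noise across three replicate slides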
[9] = compounds binding Alexa647 anti-His antibody – biochemical, small-molecule microarray, 635 nm fluorescence, artefact control for SMM control protein annotation, primary screen (AID 1128); conditions: higher = more signal;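 also: score merges feature fluorescence with signal-to-noise for each printed compound spot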
[10] = tested on: Human papillomavirus type 1a E7 protein (residues 1-88); test: HPV1a E7 small-molecule binders, primary screen, biochemical, small-molecule microarray, residues 1-88, 635 nm (AID 1129); conditions: small-molecule microarray binding, fluorescence 635 nm; higher = more signal
[11] = target: Focal adhesion kinase 1 (Homo sapiens) (UniProt Q05397); test: PTK2 protein binding on printed compound slides – biochemical, small-molecule microarray, 635/667 nm fluorescence, BSA, DTT, primary screen (AID 1130); conditions: 635 nm fluorescence, higher = more signal;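 also: composite of spot emission at 667 nm and signal to noise over triplicate slides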
[12] = tested on: Fibrinogen (Alexa647-labelled); test: Alexa647-fibrinogen binding to printed small molecules – biochemical, small-molecule microarray, 635/667 nm fluorescence, artefact control for SMM control-protein annotation, profiling panel (AID 1131); conditions: fibrinogen-A647 binding fluorescence, higher = more signal;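 also: z-score merges 667 nm fluorescence with per-spot signal-to-noise over triplicate slides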
[13] = target: Follistatin (Homo sapiens) (UniProt P19883); test: FST protein binding to printed compounds – biochemical, small-molecule microarray, 635/667 nm fluorescence, primary screen (AID 1132); conditions: 635 nm fluorescence, higher = more signal
[14] = target: Fibroblast growth factor 2 (Homo sapiens) (UniProt P09038); test: basic fibroblast growth factor binding to printed compounds – biochemical, small-molecule microarray, 635/667 nm fluorescence, primary screen (AID 1133); conditions: FGF2, fluorescence 635/667, higher = more signal
[15] = JC-1 mitochondrial potential readout, lung cancer cells – cell-based, A549, JC-1 fluorescence, basal, 24 h, 100 nL, profiling panel (AID 1138); conditions: higher = more signal;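 also: A549 lung adenocarcinoma cells under basal conditions with no added stimulus; test concentration not given here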
Lefty1 = Lefty1 protein binding to printed compounds – biochemical, small-molecule microarray, 635/667 nm fluorescence, primary screen (AID 1139); conditions: fluorescence 635/667, higher = more signal
[16] = tested on: wheat germ agglutinin (Triticum aestivum), Alexa647-labelled; test: Alexa647-WGA lectin binding to printed small molecules – biochemical, small-molecule microarray, 635/667 nm fluorescence, artefact control for SMM control-protein annotation, profiling panel (AID 1140); conditions: WGA-A647 binding, 635 nm fluorescence, higher = more signal;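 also: score merges 667 nm feature emission with signal to noise over triplicate slides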
[17] = target: Luciferin 4-monooxygenase (Photinus pyralis) (UniProt P08659); test: inhibition of purified Photinus pyralis luciferase – biochemical, luminescence, purified enzyme, 2006 set, primary screen (AID 1141); conditions: purified firefly luciferase, SteadyGlo luminescence, 30 min; higher = more signal, called active from +8 up or from −8 down;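 also: cell-free assay with purified firefly luciferase at 100 ng per well in PBS; test concentration not given here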
Sequence of Luciferin 4-monooxygenase (Photinus pyralis) (P08659 whole entry, looked up): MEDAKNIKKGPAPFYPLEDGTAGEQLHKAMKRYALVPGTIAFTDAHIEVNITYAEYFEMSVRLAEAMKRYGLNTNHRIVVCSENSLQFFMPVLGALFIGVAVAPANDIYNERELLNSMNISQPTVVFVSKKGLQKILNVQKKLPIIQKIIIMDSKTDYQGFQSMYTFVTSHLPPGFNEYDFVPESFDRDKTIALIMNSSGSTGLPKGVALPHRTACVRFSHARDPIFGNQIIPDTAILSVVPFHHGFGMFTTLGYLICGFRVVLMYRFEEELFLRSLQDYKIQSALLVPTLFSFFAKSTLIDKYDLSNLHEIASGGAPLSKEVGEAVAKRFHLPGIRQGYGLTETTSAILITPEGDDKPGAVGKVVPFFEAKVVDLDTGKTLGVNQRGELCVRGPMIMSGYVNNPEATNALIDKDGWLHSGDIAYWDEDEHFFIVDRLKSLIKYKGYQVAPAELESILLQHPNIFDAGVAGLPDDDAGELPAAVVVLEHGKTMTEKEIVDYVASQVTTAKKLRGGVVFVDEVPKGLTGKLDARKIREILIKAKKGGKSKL

Sequence of Focal adhesion kinase 1 (Homo sapiens) (Q05397 whole entry, looked up): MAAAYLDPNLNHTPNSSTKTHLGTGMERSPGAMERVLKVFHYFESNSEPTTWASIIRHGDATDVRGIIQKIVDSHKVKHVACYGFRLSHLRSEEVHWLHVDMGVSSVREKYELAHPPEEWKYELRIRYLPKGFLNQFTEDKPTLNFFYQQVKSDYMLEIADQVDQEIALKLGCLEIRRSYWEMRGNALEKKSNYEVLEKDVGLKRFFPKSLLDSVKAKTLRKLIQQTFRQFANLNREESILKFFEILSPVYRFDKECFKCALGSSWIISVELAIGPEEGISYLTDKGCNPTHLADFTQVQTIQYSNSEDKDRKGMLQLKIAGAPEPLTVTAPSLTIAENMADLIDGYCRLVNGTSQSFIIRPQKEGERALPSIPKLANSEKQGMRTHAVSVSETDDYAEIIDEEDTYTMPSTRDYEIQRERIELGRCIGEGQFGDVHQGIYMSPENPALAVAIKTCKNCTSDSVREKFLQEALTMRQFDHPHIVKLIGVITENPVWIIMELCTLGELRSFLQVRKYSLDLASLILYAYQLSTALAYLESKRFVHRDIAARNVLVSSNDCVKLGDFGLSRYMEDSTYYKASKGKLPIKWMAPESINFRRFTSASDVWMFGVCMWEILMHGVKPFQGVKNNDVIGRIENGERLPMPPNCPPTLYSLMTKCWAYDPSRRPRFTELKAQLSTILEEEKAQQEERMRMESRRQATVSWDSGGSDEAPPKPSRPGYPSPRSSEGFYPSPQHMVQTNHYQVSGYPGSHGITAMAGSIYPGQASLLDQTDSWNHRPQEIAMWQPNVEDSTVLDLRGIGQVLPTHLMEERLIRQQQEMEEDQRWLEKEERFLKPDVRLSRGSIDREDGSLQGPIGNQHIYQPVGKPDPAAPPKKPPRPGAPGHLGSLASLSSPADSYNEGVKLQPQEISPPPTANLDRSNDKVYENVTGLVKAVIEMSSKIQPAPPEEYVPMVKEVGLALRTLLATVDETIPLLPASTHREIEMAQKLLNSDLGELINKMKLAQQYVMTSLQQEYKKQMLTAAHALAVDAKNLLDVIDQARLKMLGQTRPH
Sequence of Albumin (Bos taurus) (P02769 whole entry, looked up): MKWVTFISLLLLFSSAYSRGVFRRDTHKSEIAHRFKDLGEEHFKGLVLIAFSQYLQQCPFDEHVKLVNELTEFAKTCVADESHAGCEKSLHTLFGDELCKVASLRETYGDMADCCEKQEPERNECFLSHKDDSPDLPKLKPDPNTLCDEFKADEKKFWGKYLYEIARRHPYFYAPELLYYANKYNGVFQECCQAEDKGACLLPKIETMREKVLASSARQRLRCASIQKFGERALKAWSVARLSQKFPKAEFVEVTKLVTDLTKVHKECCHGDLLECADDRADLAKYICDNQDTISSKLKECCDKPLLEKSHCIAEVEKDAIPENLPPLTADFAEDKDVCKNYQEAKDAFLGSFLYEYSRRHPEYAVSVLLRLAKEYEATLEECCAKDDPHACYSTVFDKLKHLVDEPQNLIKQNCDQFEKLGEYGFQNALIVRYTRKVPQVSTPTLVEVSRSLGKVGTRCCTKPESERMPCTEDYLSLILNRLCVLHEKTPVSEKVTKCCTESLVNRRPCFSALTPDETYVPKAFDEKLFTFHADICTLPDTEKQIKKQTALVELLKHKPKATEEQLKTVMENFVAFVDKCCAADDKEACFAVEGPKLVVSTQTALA
Sequence of Concanavalin-A (Canavalia ensiformis) (P02866 whole entry, looked up): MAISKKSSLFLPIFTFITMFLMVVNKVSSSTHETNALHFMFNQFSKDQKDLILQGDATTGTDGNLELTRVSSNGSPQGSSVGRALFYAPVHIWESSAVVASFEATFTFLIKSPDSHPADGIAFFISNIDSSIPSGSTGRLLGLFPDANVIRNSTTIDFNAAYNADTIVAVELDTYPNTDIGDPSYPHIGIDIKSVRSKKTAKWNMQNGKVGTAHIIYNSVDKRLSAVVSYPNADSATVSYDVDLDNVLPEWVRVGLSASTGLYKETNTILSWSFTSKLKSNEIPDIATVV
Sequence of Follistatin (Homo sapiens) (P19883 whole entry, looked up): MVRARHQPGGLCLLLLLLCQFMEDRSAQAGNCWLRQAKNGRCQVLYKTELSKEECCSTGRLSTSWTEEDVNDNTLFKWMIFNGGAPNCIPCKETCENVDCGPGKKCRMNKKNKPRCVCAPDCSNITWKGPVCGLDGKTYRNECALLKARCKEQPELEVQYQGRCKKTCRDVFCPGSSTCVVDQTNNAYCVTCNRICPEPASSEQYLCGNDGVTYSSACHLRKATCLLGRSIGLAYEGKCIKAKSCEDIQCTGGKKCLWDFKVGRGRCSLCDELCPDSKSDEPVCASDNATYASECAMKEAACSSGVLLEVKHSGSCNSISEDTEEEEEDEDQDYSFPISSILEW
Sequence of Fibroblast growth factor 2 (Homo sapiens) (P09038 whole entry, looked up): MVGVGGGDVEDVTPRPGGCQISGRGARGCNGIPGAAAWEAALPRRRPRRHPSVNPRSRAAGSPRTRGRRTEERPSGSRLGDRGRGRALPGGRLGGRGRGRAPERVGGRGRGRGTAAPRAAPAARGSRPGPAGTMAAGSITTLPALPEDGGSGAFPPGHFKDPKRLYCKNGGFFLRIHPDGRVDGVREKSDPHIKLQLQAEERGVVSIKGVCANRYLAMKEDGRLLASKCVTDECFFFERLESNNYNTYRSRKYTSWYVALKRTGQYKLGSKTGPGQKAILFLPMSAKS

Compound | composite z-score (Albumin (Bos taurus)) | composite Z-score [1] | composite z-score [2] | composite z-score [3] | composite z-score [4] | composite z-score [5] | composite z-score [6] | composite z-score (Sam68 (KHDRBS1)) | composite z-score [7] | composite z-score [8] | composite z-score [9] | composite z-score [10] | composite z-score [11] | composite z-score [12] | composite z-score [13] | composite z-score [14] | z-score [15] | composite z-score (Lefty1) | composite z-score [16] | z-score [17]
CCN1C(=O)[C@H]2[C@H]3[C@H](O)[C@H](O)CC(=NO[C@@H]4O[C@H](CO)[C@@H](O)[C@H](O)[C@H]4O)[C@H]3CC[C@H]2C1=O | -0.0203 | 0.121 (inactive) | -0.0783 | -0.148 | -0.0497 | -0.0296 | 0.212 | -0.305 | 0.43 | 0.634 | 0.0595 | 0.512 | 0.026 | 0.16 | 0.442 | 0.922 | -0.8 | 0.467 | 0.0622 | 0.217 (inactive)
CCOC(=O)[C@H](Cc1ccccc1)NC(=O)CCC1CC(OC(=O)NCCc2ccc(F)cc2)CC2(CCCC(COC(=O)NCCOc3ccccc3)O2)O1 (stereo not given in full) | 0.595 | -0.275 (inactive) | 0.0833 | -0.0189 | 0.0403 | 0.585 | 0.283 | 1.29 | 0.508 | 0.909 | 0.569 | 1.18 | 0.237 | 0.855 | 0.557 | 1.24 | 0.678 | 1.29 | 0.362 | 0.46 (inactive)
CO[C@H]1COC(=O)CCC[C@H](C)[C@H](OC)COC(=O)CC=C[C@@H]1C | -0.235 | -0.348 (inactive) | -0.189 | -0.118 | -0.515 | -1.17 | -0.219 | -0.219 | 1.15 | -0.362 | 1.03 | -0.676 | -0.0022 | -1.52 | 1.1 | 1.13 | -0.904 | 0.987 | -0.0108 | -0.981 (inactive)
CC(C)CON=C1C[C@@H](O)[C@@H](O)[C@@H]2[C@@H]3C(=O)N(c4ccc(F)cc4F)C(=O)[C@@H]3CC[C@@H]12 | 0.238 | -0.0578 (inactive) | -0.095 | -0.0896 | 0.0617 | -0.146 | 0.135 | 0.693 | 0.243 | 0.72 | 0.663 | 0.105 | 0.156 | 0.699 | 0.585 | 0.508 | -0.99 | 0.617 | -0.0433 | 0.831 (inactive)
C=CC[C@@H]1C=CC(ON=C(C)C)[C@@H](CO)O1 (stereo not given in full) | -0.282 | 0.112 (inactive) | -0.0288 | -0.19 | -0.341 | -0.301 | -0.178 | -1.11 | -0.213 | -0.0875 | 3.16 | -0.901 | 0.0886 | -0.445 | -0.356 | -0.458 | 0.178 | -0.0561 | -0.0488 | -0.0424 (inactive)
COC(=O)[C@@H]1CC[C@H](C)[C@@H](c2ccc(C)cc2)N1C(=O)c1ccc(C=NOC[C@H]2O[C@H](c3ccccc3)C=C[C@@H]2Oc2ccc(OC)cc2)cc1 | 0.312 | -0.496 (inactive) | 0.0257 | -0.161 | -0.145 | -0.336 | -0.192 | 0.233 | 0.692 | 0.45 | -0.585 | -0.274 | -0.0204 | -0.324 | 0.222 | 0.174 | -0.351 | 0.244 | 0.172 | 1.18 (inactive)
